Compound activity: PubChem, National Center for Advancing Translational Sciences (NCATS)
TRb SRC2 PPI: inhibitors of human thyroid hormone receptor beta-SRC2 interaction. 280,000 compounds, 0.065% hits. Potency, µM (series often up to 106 µM), for inactives: at the top dose activity change, negative = inhibition, usual class: inhibitors. TRbeta-SRC2 peptide binding, fluorescence polarization; receptor liganded with 1 µM T3;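 also: plate controls were bound peptide for no effect and peptide without receptor for full effect; nearly all actives have a fitted effect of over 50% in size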
Target sequence (P10828 whole entry, looked up): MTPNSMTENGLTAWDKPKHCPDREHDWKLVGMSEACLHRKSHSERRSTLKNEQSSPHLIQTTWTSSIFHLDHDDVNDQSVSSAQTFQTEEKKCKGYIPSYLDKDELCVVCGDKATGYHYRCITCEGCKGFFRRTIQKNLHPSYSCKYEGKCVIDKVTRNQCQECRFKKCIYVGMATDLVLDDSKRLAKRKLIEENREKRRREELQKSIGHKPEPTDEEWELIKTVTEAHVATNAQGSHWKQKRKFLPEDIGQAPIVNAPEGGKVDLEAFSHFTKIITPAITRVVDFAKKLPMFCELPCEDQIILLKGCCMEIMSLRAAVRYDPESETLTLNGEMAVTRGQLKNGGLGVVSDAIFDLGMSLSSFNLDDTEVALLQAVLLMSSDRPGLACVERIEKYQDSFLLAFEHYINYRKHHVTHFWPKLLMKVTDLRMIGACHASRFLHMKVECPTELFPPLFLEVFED
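Polarization signal, normalized between peptide-alone and full complex controls, measured compound effects on T3-liganded human TRb LBD (0.6 uM) binding 20 nM Texas Red SRC2 peptide after 5 hr.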
Tau FP inhib: inhibitors of human tau fibril formation. P10636. K18 P301L tau heparin fibrillization, Alexa594 FP, 6 h. Potency, µM (titrated, usually from 57.7 µM), without a hit: at the highest dose activity, negative = inhibition, usual class: inhibitors. 280,000 compounds, 0.39% hits; also: nearly all actives have a fitted effect of over 55% in size
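Recombinant K18 P301L […], labeled with Alexa 594 at 0.24 uM over 15 uM unlabeled; heparin inducer 20 uM final; 37 C, 6 hr; FP endpoint.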
TexasRed fluor: Texas Red fluorescence interference in TRb-SRC2 counter-screen | TRb/SRC2 Texas Red total fluorescence interference | Potency, µM (titrated, usually from 106 µM), inactives show at the top dose fluorescence change, negative = quenching | 280,000 compounds, 0.29% hits | AID 1479; active = well fitted curve in either direction with a large enough effect; inconclusive = small, poorly fitted or top-dose-only effect
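Human TRb ligand-binding domain at 0.6 uM with 20 nM Texas Red SRC2 peptide in Tris buffer containing 1 uM T3 and 5% DMSO, incubated with compound 5 h at ambient temperature. Total fluorescence (555/632 nm) calculated as parallel + 2 × perpendicular.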
Tau fluor counter: counter-screen for tau fibril formation inhibitors | tau K18 P301L Alexa594 fluorescence, heparin fibrillization | Potency, µM (doses to about 57.7 µM), without a hit: top-dose activity change, negative = decrease | 280,000 compounds, 0.93% hits | AID 1463; also: nearly all actives have a fitted effect of over 55% in size
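Human K18 P301L tau (15 uM unlabeled plus 0.24 uM Alexa 594-labeled, final) in 100 mM sodium acetate pH 7 was mixed with compound and 20 uM heparin and incubated 6 hr at 37 C.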
Tau ThT inhib: blocks human tau fibril formation measured by thioflavin T; AID 1460; Potency, µM (doses to about 57.4 µM), for inactives: top-dose activity, negative = inhibition, usual class: inhibitors; 270,000 compounds, 2.1% hits; recombinant tau K18 P301L, heparin-induced fibrillization, ThT fluorescence; P10636; also: nearly all actives have a fitted effect of over 55% in size
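ThT emission at 510 nm, taken 1 hr after adding 30 uM dye, quantifies aggregates formed when 20 uM heparin acts on human tau K18 P301L for 6 hr at 37 C.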
GoLoco inh red: inhibitors of human Gai1-RGS12 GoLoco interaction (red fluorophore) | P63096 | Gai1:RGS12 GoLoco peptide FP, rhodamine, 10 min | Potency, µM (doses to about 61.6 µM), for the others: at the top dose activity, negative = inhibition, hits mostly inhibitors | 230,000 compounds, 0.44% hits; active = well fitted inhibition curve with a large enough effect, not every such curve was filed as active; inactive = no such curve, though single readings can be large or run the other way; also: nearly all actives have a fitted effect of over 30% in size
An asterisk follows results filed as active; ? = inconclusive; nt = no result given; [ ] = another dose, or the depositor's remark. The list is not random: actives were taken first. Their share in the collection is about 3.1%. Unless noted, calls follow the shape of the dose curve; as a rule, active = well fitted curve in the direction sought with a large enough effect; inconclusive = small, poorly fitted or top-dose-only effect, or another doubt; inactive = no such curve, though single readings can be large; an effect the other way counts as inactive or inconclusive. Unless noted, % is scaled to controls: 0 for no effect and ±100 for the full control effect; potency is read from the fitted curve at half-maximal effect.

SMILES | TRb SRC2 PPI | Tau FP inhib | TexasRed fluor | Tau fluor counter | Tau ThT inhib | GoLoco inh red
CCOC(=O)c1ccn(-c2nc(-c3cccc(OC)c3)cc(C(F)(F)F)n2)n1 | -10% | 14% | 0.0022µM*[quencher] | -28% | ? | nt
CCc1cccc(C)c1Nc1c(-c2ccc(F)cc2)nc2sccn12 | -4% | -3% | -3% | ? | ? | nt
COC(=O)/C(=C1/Oc2ccc(C(C)(C)C)cc2S1)C(F)(F)F | 0% | -12% | -2% | -6% | -15% | 3%
CCC1=NN2C(=N)/C(=C/c3c(C)nn(-c4ccccc4)c3Cl)C(=O)N=C2S1 | -3% | -3% | -2% | 11% | -12% | 11%
Cc1cccc(Cn2c(N(C)Cc3ccccc3)nc3c2c(=O)[nH]c(=O)n3C)c1 | -5% | 0% | -4% | -6% | -16% | -3%
CCOC(=O)C1=NOC(C(=O)NN(C)c2ncc(C(F)(F)F)cc2Cl)C1 (stereo not drawn) | 2% | 1% | 1% | 8% | 6% | 9%
S=C(Nc1ccc2nc(-c3ccccn3)c(-c3ccccn3)nc2c1)N1CCOCC1 | ? | ? | -8% | ? | 13µM* | 6%
O=C(CSc1nnc(NC2CCCCC2)s1)Nc1ccc2c(c1)C(=O)c1ccccc1C2=O | 5% | ? | -4% | 8.9µM*[quencher] | ? | 20%
Cc1ccc(C(=O)N/N=C(/CC(=O)c2cccs2)C(F)(F)F)cc1 | -2% | 9% | 2% | -17% | ? | -2%
COc1ccc(-c2nc(-c3cccs3)c(-c3cccs3)[nH]2)cc1O | 1% | -2% | -12% | 13µM*[quencher] | 13µM* | 20%
CC(=O)NC(=S)Nc1ccc2oc(-c3cc(F)c(F)cc3Cl)nc2c1 | 1% | -1% | -2% | 4% | -3% | 14%
CCOC(=O)C1CCN(C(=O)c2ccc3c(c2)sc2nc(-c4ccc(C)cc4)cn23)CC1 | -8% | -6% | ? | 12% | -1% | nt
COc1cc(C)cc2c(-c3c(O)cc(O)c4c3C[C@H](C)N[C@@H]4C)cc(-c3cc(-c4c(O)cc(O)c5c4C[C@H](C)N[C@@H]5C)c4cc(C)cc(OC)c4c3O)c(O)c12 | nt | nt | nt | nt | nt | 0%[14.2 µM]
Fc1ccc(Nc2c(-c3c[nH]c4ccccc34)nc3ccccn23)cc1 | -6% | -5% | -2% | 7.1µM*[quencher] | -11% | nt
Cc1ccc(N2C(=O)C(Cl)=C(N3CCOCC3)C2=O)cc1Cl | -4% | 22µM* | -1% | ? | 14µM* | -5%
CC1(C)CC(=O)C(CC2C(=O)CC(C)(C)CC2=O)C(=O)C1 | 1% | ? | 0% | ? | 10µM* | -2%
CC1=C(n2nnc([N+](=O)[O-])n2)C(c2cccnc2)C(C#N)=C(N)O1 (stereo not drawn) | 0% | -18% | -4% | -12% | ? | 2%
Cc1cccn2c(=O)c(/C=C(\C#N)C(=O)NC3CCS(=O)(=O)C3)c(N3CCC(C(N)=O)CC3)nc12 (stereo not drawn) | -20%[53 µM] | 0% | 0.0003µM*[quencher] | 2% | 2% | 0%
O=C(Nc1ccc(C(O)(C(F)(F)F)C(F)(F)F)cc1)c1ccc(Cl)c([N+](=O)[O-])c1 | -12% | -14% | -3% | 13µM*[quencher] | ? | 5%
CC(=O)Nc1ccc(S(=O)(=O)NC2=C(N3CCN(c4ccc(F)cc4)CC3)C(=O)c3ccccc3C2=O)cc1 | -21% | ? | -5% | 13µM*[quencher] | 5.6µM* | -13%
COc1ccc(NS(=O)(=O)c2ccc(NS(=O)(=O)c3ccc4c(c3)OCCO4)cc2)cc1 | 12% | ? | -3% | ? | 4% | nt
CCC1=Nc2ccccc2NC2=C1C(=O)CCC2 | -26% | ? | 4% | ? | 25µM* | 19%
CCOC(=O)c1cc(NC(=O)Nc2ccc(Br)cc2)c(C)nc1C | -3% | 18µM* | -1% | ? | 11% | 8%
Nc1nc(-c2cccs2)c(NC(=O)c2ccccc2)s1 | -7% | ? | 0% | ? | 14µM* | 1%
Cc1cccc(-n2nc3c(c2NC(=O)CCC2CCCCC2)CS(=O)C3)c1C (stereo not drawn) | 0% | -2% | -5% | 4% | 2% | 3%
